Where “and” joins values, the source holds several entries; their conditions need not be identical. Equal values may be shown once. Inconclusive results are not listed. Calls of active or inactive are those of the source.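 How the source made its calls, unless noted: active means normalized viability below 100% at a tested concentration; inactive means the rest.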
Assays:
[1] = Wnt pathway potentiators raising nuclear beta-catenin – imaging, WNT3A-conditioned medium, mouse C2C12, NPC library, primary screen (AID 1117326; in the data active means nuclear beta-catenin stimulation mostly above about 4.2%, no sharp cut-off; inactive means mostly below about 10%); settings: stronger effect = higher value
[2] = stimulators of insulin release from INS-1E, primary screen, cell-based, 5 mM glucose, NPC library (AID 1117329;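 active means compound raises insulin release from rat beta cells at 5 mM glucose, no numeric limit stated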); settings: rat INS-1E insulin secretion, at 10 µM, stronger effect = higher value
[3] = growth inhibition of GSK3B-pretreated HCT116 cells – cell-based, CellTiter-Glo, 0.2 to 20 µM (AID 1117336;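 active means compounds lowering colon cancer cell viability after pretreatment blocking the GSK3B kinase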); settings: HCT116 viability after GSK3B inhibitor, at 20 µM, stronger effect = higher value
[4] = inhibition of endothelial tube formation, primary screen, imaging, VEGF stimulated, CD31 staining, tube area, NPC library (AID 1117340;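 active means compound that reduces growth-factor-driven endothelial tube area in a mixed cell culture, no cutoff stated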); settings: VEGF-stimulated ADSC/ECFC co-culture, at 10 µM, stronger effect = higher value
[5] = GLP1 release stimulators, primary, NCI-H716, NPC library (AID 1117341;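 active means compound raises GLP1 secretion from the human gut endocrine cells, with no numeric limit stated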); settings: NCI-H716 cells, at 10 µM, stronger effect = higher value
[6] = HCT116 colon cancer cell growth inhibition, primary screen, CellTiter-Glo luminescence, NPC library (AID 1117342;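 active means compounds that lower survival of HCT116 colon cancer cells in the luminescence readout, no numeric limit stated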); settings: at 20 µM (top of the series)
[7] = reduced SW480 viability measured with CellTiter-Glo, NPC library, primary (AID 1117343;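 active means compounds that lower viability of the colon cancer cells in the luminescence readout, with no numeric limit stated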); settings: CellTiter-Glo luminescence; at 20 µM (top of the series) unless noted
[8] = NPC library primary testing for decreased DLD-1 cell viability via CellTiter-Glo (AID 1117346;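 active means compounds that lower survival of DLD-1 colon cancer cells in the luminescence readout, no cutoff given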); settings: DLD-1 viability, CellTiter-Glo luminescence; at 20 µM (top of the series)
[9] = test system: Aerobactin synthetase IucA (Klebsiella pneumoniae); experiment: inhibition of K. pneumoniae IucA enzyme – biochemical, Tocris library, absorbance (AID 1345561; call rule not given here;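 further: 100% = enzyme without compound and 0% = no enzyme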); settings: purified IucA enzyme assay, absorbance (OD) read-out; stronger effect = lower value;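 tested at 8 µM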
[10] = viability loss with induced miR-34 in A549 – imaging, A549 dox-inducible miR-34, nuclei and caspase counts, primary screen (AID 1347080;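 active means compounds whose cell count with miR-34 switched on is under 0.7 times the count with it off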); settings: A549 miR-34 inducible, Hoechst nuclei count, 48 h
[11] = galactose survival enhancers in mitochondrial complex I cybrids – cell-based, galactose medium, ATP luminescence, primary screen (AID 1645843;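 active means z-score of at least 1.8 in each of two replicates, scored against plate mean and spread of sample wells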;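 further: positive z means more ATP and so rescue of galactose-driven cybrid death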); settings: complex I mutant cybrid cells, 72 h, stronger effect = higher value
[12] = viability loss in pontine glioma line – cell-based, SU-DIPG-XVII, MIPE5.0, CellTiter-Glo, qHTS, dose response (AID 1347060; cut-off not given, nearly all actives have AC50 up to about 26 µM;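 on AC50: cells exposed to compound for 48 hours before viability readout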); settings: CellTiter-Glo ATP luminescence
[13] = viability loss in pontine glioma line – cell-based, SU-DIPG-XIII, MIPE4.0, CellTiter-Glo, qHTS, dose response (AID 1347061; cut-off not given, nearly all actives have AC50 up to about 37 µM;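 further: cells exposed to compound for 48 hours before readout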); settings: CellTiter-Glo ATP luminescence
[14] = viability loss in pontine glioma line – cell-based, JHH-DIPG-1, MIPE4.0, CellTiter-Glo, qHTS, dose response (AID 1347062; cut-off not given, nearly all actives have AC50 up to about 27 µM;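 on AC50: cells exposed to compound for two days before readout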); settings: JHH-DIPG-1 viability, CellTiter-Glo ATP luminescence
[15] = growth inhibition of DIPG cells – cell-based, MIPE5.0 library, qHTS (AID 1347068; cut-off not given, nearly all actives have IC50 up to about 30 µM;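 on IC50: cells exposed to compound for 48 hours before viability readout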); settings: SU-DIPG-XXV viability
[16] = molecular target: NAD(+) hydrolase SARM1 (Homo sapiens) (UniProt Q6SZW1); experiment: blocking NAD cleavage by SARM1 SAM-TIR – cell lysate, NAD-Glo luminescence (AID 1508614;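 active means compound whose remaining NAD level is above about 45 nM, limit read from the data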); settings: SAM-TIR HEK293T lysate NADase, at 1 µM, stronger effect = higher value
[17] = MELAS cybrid and Rieske KO viability enhancers – cell-based, MELAS cybrids, Rieske KO mouse fibroblasts, CellTiter-Glo, primary screen (AID 1508586;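 active means mean z-score across replicates of 1.96 or higher in either the MELAS or the Rieske mutant cell line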;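 further: z relative to plate mean and SD of compound and empty wells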); settings: low glucose
[18] = drug combination growth inhibition, ovarian cancer – cell-based, oncology-focused library, rucaparib conditional, profiling panel (AID 1508598); settings: patient-derived ovarian cancer cells, CellTiter-Glo viability, 144 h, stronger effect = lower value
[19] = P. berghei load reduction in hepatocytes – cell-based, HepG2, luciferase luminescence, HepG2 viability, primary screen (AID 624349; in the data active means parasite load remaining mostly below about 12%, no sharp cut-off; inactive means mostly above about 10%;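 further: 100% = mean of DMSO negative control wells on the same plate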); settings: P. berghei liver stage in HepG2, luciferase luminescence, concentration not given here; parasite load remaining: stronger effect = lower value; viability: measured here: HepG2 viability without parasites
[20] = stronger effect = lower value, cell number ratio, induced over uninduced
[21] = measured here: relative caspase fold change +Dox/-Dox
[22] = measured here: total cells with miR-34 induction, stronger effect = lower value
[23] = measured here: total cells without miR-34 induction
[24] = MELAS cybrid survival, CellTiter-Glo 48 h, stronger effect = higher value
[25] = Rieske KO mouse fibroblast survival, CellTiter-Glo 72 h

Chain of NAD(+) hydrolase SARM1 (Homo sapiens) (Q6SZW1 whole entry, looked up): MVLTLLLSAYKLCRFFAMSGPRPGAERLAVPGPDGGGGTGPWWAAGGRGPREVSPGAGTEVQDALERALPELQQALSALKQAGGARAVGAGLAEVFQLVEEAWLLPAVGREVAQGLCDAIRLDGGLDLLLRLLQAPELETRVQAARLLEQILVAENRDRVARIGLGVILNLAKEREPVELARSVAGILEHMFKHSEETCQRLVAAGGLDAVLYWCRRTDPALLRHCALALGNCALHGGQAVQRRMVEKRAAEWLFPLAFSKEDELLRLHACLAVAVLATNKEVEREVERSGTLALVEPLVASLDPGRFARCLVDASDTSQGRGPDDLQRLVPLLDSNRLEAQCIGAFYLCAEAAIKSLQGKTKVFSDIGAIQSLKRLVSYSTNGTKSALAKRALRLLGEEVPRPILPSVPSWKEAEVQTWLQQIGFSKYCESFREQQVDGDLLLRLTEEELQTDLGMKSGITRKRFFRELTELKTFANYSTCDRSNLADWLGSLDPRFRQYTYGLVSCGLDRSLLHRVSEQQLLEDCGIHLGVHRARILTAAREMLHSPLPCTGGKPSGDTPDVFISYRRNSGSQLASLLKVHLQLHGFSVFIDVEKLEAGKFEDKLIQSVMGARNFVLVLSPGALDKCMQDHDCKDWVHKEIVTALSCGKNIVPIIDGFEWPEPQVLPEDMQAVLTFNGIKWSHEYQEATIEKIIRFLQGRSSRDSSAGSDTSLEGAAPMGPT

CC1(C)Oc2ccc(C#N)cc2[C@@H](N2CCCC2=O)[C@@H]1O
inactive: nuclear beta-catenin stimulation ([1]; at 10 µM) 0.9% | insulin secretion stimulation [2] 0.4% | viability decrease [3] -2.5% | tube area decrease [4] -8.1% | GLP1 secretion stimulation [5] 3.2% | inhibition of viability [6] 17.9% | viability decrease (inhibition) [7] -2.4% | viability decrease (inhibition) [8] 5.4% | remaining activity [9] 118% | fold change [10, 20] 0.905 | z-score [11] 0.27
0.1%: nuclear beta-catenin stimulation ([1]; stimulation, at 2 µM)
10200: cell count [10, 23]
1.17: fold change [10, 21]
9250: cell count [10, 22]

Cc1oc(=O)oc1CN1CCN(c2cc3c(cc2F)c(=O)c(C(=O)O)c2n3C(C)S2)CC1 (centres undefined)
1.4%: nuclear beta-catenin stimulation ([1]; stimulation, at 2 µM)
inactive: nuclear beta-catenin stimulation ([1]; at 10 µM) 0.8% | insulin secretion stimulation [2] 1.6% | viability decrease [3] 35.8% | tube area decrease [4] 4.4% | GLP1 secretion stimulation [5] 2.3% | inhibition of viability [6] 38.1% | viability decrease (inhibition) [7] 26.1% | viability decrease (inhibition) [8] 1.4% | outcome [12] | outcome [13] | outcome [14] | outcome [15] | remaining NAD [16] 10 nM

O=C(O)Cc1ccc(OCCNC[C@H](O)c2ccccc2)cc1
2.1: fold change [10, 21]
inactive: nuclear beta-catenin stimulation ([1]; at 10 µM) 23.3% | insulin secretion stimulation [2] 0.6% | viability decrease [3] -5.3% | tube area decrease [4] -9.4% | GLP1 secretion stimulation [5] -0.5% | inhibition of viability [6] -1.1% | viability decrease (inhibition) [7] 8.4% | viability decrease (inhibition) [8] 19.5% | remaining activity [9] 103% | fold change [10, 20] 0.89 | z-score [11] 0.015
-5%: nuclear beta-catenin stimulation ([1]; stimulation, at 2 µM)
10000: cell count [10, 23]
8910: cell count [10, 22]

O=C(NOCC1CC1)c1ccc(F)c(F)c1Nc1ccc(I)cc1Cl
inactive: nuclear beta-catenin stimulation ([1]; at 10 µM) 1.5% | insulin secretion stimulation [2] -0.4% | viability decrease [3] 43.3% | GLP1 secretion stimulation [5] 9.6% | fold change [10, 20] 1.1 | z-score [17, 24] -0.582 | viability ([18]; at 0.000305 µM, OCI-C5x cells, with rucaparib 10 µM, 100% = cells with rucaparib alone) 116% | viability ([18]; at 0.000305 µM, OCI-C5x cells, without rucaparib) 119% | viability ([18]; at 0.000305 µM, OCI-P5x cells, with rucaparib 20 µM, 100% = cells with rucaparib alone) 142% | viability ([18]; at 0.000305 µM, OCI-P5x cells, without rucaparib) 100% | viability ([18]; at 0.00122 µM, OCI-C5x cells, with rucaparib 10 µM, 100% = cells with rucaparib alone) 112% | viability ([18]; at 0.00122 µM, OCI-C5x cells, without rucaparib) 120% | viability ([18]; at 0.00122 µM, OCI-P5x cells, with rucaparib 20 µM, 100% = cells with rucaparib alone) 135% | viability ([18]; at 0.00122 µM, OCI-P5x cells, without rucaparib) 109% | viability ([18]; at 0.00488 µM, OCI-C5x cells, with rucaparib 10 µM, 100% = cells with rucaparib alone) 123% | viability ([18]; at 0.00488 µM, OCI-C5x cells, without rucaparib) 118% | viability ([18]; at 0.00488 µM, OCI-P5x cells, with rucaparib 20 µM, 100% = cells with rucaparib alone) 126% | viability ([18]; at 0.0195 µM, OCI-C5x cells, with rucaparib 10 µM, 100% = cells with rucaparib alone) 115% | viability ([18]; at 0.0195 µM, OCI-C5x cells, without rucaparib) 127% | viability ([18]; at 0.0195 µM, OCI-P5x cells, with rucaparib 20 µM, 100% = cells with rucaparib alone) 122% | viability ([18]; at 0.0195 µM, OCI-P5x cells, without rucaparib) 107% | viability ([18]; at 0.0781 µM, OCI-C5x cells, with rucaparib 10 µM, 100% = cells with rucaparib alone) 121% | viability ([18]; at 0.0781 µM, OCI-C5x cells, without rucaparib) 111% | viability ([18]; at 0.0781 µM, OCI-P5x cells, with rucaparib 20 µM, 100% = cells with rucaparib alone) 124% | viability ([18]; at 0.0781 µM, OCI-P5x cells, without rucaparib) 110% | viability ([18]; at 0.313 µM, OCI-C5x cells, with rucaparib 10 µM, 100% = cells with rucaparib alone) 121% | viability ([18]; at 0.313 µM, OCI-C5x cells, without rucaparib) 119% | viability ([18]; at 0.313 µM, OCI-P5x cells, with rucaparib 20 µM, 100% = cells with rucaparib alone) 106% | viability ([18]; at 1.25 µM, OCI-C5x cells, with rucaparib 10 µM, 100% = cells with rucaparib alone) 104% | viability ([18]; at 1.25 µM, OCI-C5x cells, without rucaparib) 117% | viability ([18]; at 5 µM, OCI-C5x cells, without rucaparib) 116%
active: tube area decrease [4] 104% | inhibition of viability [6] 87.4% | viability decrease (inhibition) [7] 133% | viability decrease (inhibition) [8] 92.4% | AC50 [12] 2.35 µM | AC50 [13] 11.8 µM | AC50 [14] 16.6 µM | IC50 [15] 13.2 µM | viability ([18]; at 0.00488 µM, OCI-P5x cells, without rucaparib) 97.9% | viability ([18]; at 0.313 µM, OCI-P5x cells, without rucaparib) 92.7% | viability ([18]; at 1.25 µM, OCI-P5x cells, with rucaparib 20 µM, 100% = cells with rucaparib alone) 87.2% | viability ([18]; at 1.25 µM, OCI-P5x cells, without rucaparib) 90.5% | viability ([18]; at 5 µM, OCI-C5x cells, with rucaparib 10 µM, 100% = cells with rucaparib alone) 87.6% | viability ([18]; at 5 µM, OCI-P5x cells, with rucaparib 20 µM, 100% = cells with rucaparib alone) 61% | viability ([18]; at 5 µM, OCI-P5x cells, without rucaparib) 63.3%
0.299: z-score [17, 25]
1.7%: nuclear beta-catenin stimulation ([1]; stimulation, at 2 µM)
2940: cell count [10, 23]
0.574: fold change [10, 21]
3240: cell count [10, 22]

NS(=O)(=O)c1cc(Cl)c(Cl)c(S(N)(=O)=O)c1
0.4%: nuclear beta-catenin stimulation ([1]; stimulation, at 2 µM)
1.4 and 0.793: fold change [10, 21]
active: AC50 [12] 26.3 µM
0.943 and -0.845: z-score [17, 25]
104%: viability [19]
inactive: parasite load remaining [19] 89.1% | nuclear beta-catenin stimulation ([1]; at 10 µM) -1.4% | insulin secretion stimulation [2] 3.3% | viability decrease [3] 1% | tube area decrease [4] -7.2% | GLP1 secretion stimulation [5] 0.3% | inhibition of viability [6] 6.4% | viability decrease (inhibition) [7] 6.1% | viability decrease (inhibition) [8] -8.2% | outcome [13] | outcome [14] | outcome [15] | fold change [10, 20] 0.878 and 0.937 | z-score [17, 24] -0.199 and -0.0719
9640 and 9360: cell count [10, 23]
8460 and 8780: cell count [10, 22]

NCCNC(=O)c1ccc(Cl)cn1
9430: cell count [10, 23]
1.55: fold change [10, 21]
8230: cell count [10, 22]
inactive: nuclear beta-catenin stimulation ([1]; at 10 µM) 1.5% | insulin secretion stimulation [2] -1.7% | viability decrease [3] -5.05% | tube area decrease [4] -14.8% | GLP1 secretion stimulation [5] -1.7% | inhibition of viability [6] -6.5% | viability decrease (inhibition) [7] 16.3% | viability decrease (inhibition) [8] -10.3% | remaining activity [9] 98% | fold change [10, 20] 0.873 | z-score [11] 0.045
0.2%: nuclear beta-catenin stimulation ([1]; stimulation, at 2 µM)

CCOC(=O)[C@H](CCc1ccccc1)N[C@H]1CS[C@H](c2cccs2)CN(CC(=O)O)C1=O
active: AC50 [13] 14.8 µM | AC50 [14] 0.59 µM
-0.9%: nuclear beta-catenin stimulation ([1]; stimulation, at 2 µM)
inactive: nuclear beta-catenin stimulation ([1]; at 10 µM) 0.9% | insulin secretion stimulation [2] 2% | viability decrease [3] -8.8% | tube area decrease [4] -13.9% | GLP1 secretion stimulation [5] 4.1% | inhibition of viability [6] -4.6% | viability decrease (inhibition) [7] -29% | viability decrease (inhibition) [8] 2.5% | outcome [12] | outcome [15]

— PubChem BioAssay
